MOR-DOR ag: agonists of human mu-delta opioid receptor heterodimerization; P35372+P41143; cells, OPRM1-OPRD1 heterodimerization, luminescence; activation, % at 9.3 µM; actives 0.3% (n = 340,000); in the data active = activation above about 18%;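 note: 0% = vehicle-treated cells and 100% = reference agonist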
HTR5A ag: HTR5A agonism, opioid heterodimer counter-screen | actives 0.61% (n = 340,000) | P47898 | activation, % at 9.3 µM | HTR5A agonist assay, luminescence, cell-based | AID 504692; in the data active = activation mostly above about 9.5%, no sharp cut-off; inactive = mostly below about 7.6%;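 note: 0% = cells with vehicle only and 100% = reference agonist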
HTR2A ag: activates the mouse 5-HT2A serotonin receptor; activation, % at 7.6 µM; CHO-K1 mHTR2A beta-arrestin complementation, luminescence; percent of 30 µM serotonin response; actives 0.66% (n = 360,000); P35363;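 active = activation above a run cutoff, the mean activation of all tested compounds plus 3 SD, cut at about 14% in these data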;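 note: 0% = plate median of compound wells and 100% = 30 µM serotonin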
HTR5A inv ag: counter-screen for OPRM1-OPRD1 inverse agonists: human HTR5A inverse agonism; HTR5A cell line, luminescence; inhibition, % at 9.3 µM; actives 0.083% (n = 340,000); in the data active = inhibition mostly above about 23%, no sharp cut-off; inactive = mostly below about 18%;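 note: 0% = cells with DMSO and 100% = no-cell wells with DMSO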
MOR-DOR inv ag: inverse agonists of human mu-delta opioid receptor heterodimerization | inhibition, % at 9.3 µM | cell-based MOR-DOR heterodimer luminescence, inverse agonism | actives 0.21% (n = 340,000) | AID 504357; in the data active = inhibition above about 22%, passing the limit was not always enough;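 note: 0% = cells with DMSO and 100% = wells without cells with DMSO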
MOR ag counter: counter-screen for mouse HTR2A agonists: human mu opioid receptor agonists | shares compounds with HTR2A ag | U2OS OPRM1 beta-arrestin PathHunter, luminescence; DMSO 0%, DAMGO 9.3 µM 100% | activation, % at 9.3 µM | actives 5.3% (n = 2,300) | AID 624380;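 active = mean activation above the mean of DMSO-only wells plus 3 SD, cut at about 0.5% in these data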
HTR2A ag conf: confirmation of mouse HTR2A serotonin receptor agonists; activation, % at 7.6 µM; AID 624381; CHO-K1 PathHunter beta-arrestin recruitment, luminescence; DMSO 0%, 30 µM serotonin 100%; shares compounds with HTR2A ag; actives 19% (n = 2,300);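 active = mean activation across triplicates above the hit threshold derived in the original primary screen, cut at about 15% in these data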
An asterisk follows results filed as active; · = no result given. The list is not random: actives were taken first. Their share in the collection is about 1.6%.

SMILES	MOR-DOR ag	HTR5A ag	HTR2A ag	HTR5A inv ag	MOR-DOR inv ag	MOR ag counter	HTR2A ag conf
COC(=O)C1=C(CS(=O)(=O)c2cc(Cl)ccc2OC)NC(=O)NC1c1ccc(O)c(OC)c1 (stereo not drawn)	-3	-1	15*	-15	14	-1	1
CCc1ccccc1NC(=O)N1CCc2ccccc21	1	5	17*	-5	-3	-1	-4
Cc1ccc([C@@H]2CC=C(C(=O)O)[C@H](c3ccc(C(C)(C)C)cc3)N2S(=O)(=O)c2ccc(C)cc2)cc1	3	3	24*	-10	-12	0	7
CCCN(C)C1CN(Cc2cn(Cc3cccc(Cl)c3)nn2)S(=O)(=O)C1 (stereo not drawn)	·	·	2	·	·	·	·
O=C(NCc1cccs1)C1CCCN1C(=O)Nc1cccc(F)c1 (stereo not drawn)	-4	-3	17*	8	18	-1	-5
COc1ccc(-c2cc(C(=O)N3CCN(c4ccccc4)CC3)no2)cc1	0	5	4	-13	-1	·	·
COc1ccc(N=C2C(=Nc3ccc(OC)cc3)N(c3ccc(OC)cc3)C(=S)N2C)cc1	-1	-6	0	7	4	·	·
COc1ccc(C2=NO[C@@](CC(=O)O)(C(=O)Nc3ccc4c(c3)OCCO4)C2)cc1	0	5	16*	-18	1	1.0*	2
COc1ccccc1NC(=S)N(CCc1c(C)[nH]c2ccccc12)Cc1cccs1	-1	-4	16*	12	4	-1	-5
CCc1cccc(CC)c1NC(=O)COC(=O)C1(C)CC1(Cl)Cl (stereo not drawn)	-2	0	17*	0	12	-1	-4
CN(c1ccc(C(=O)N2CCN(Cc3ccccc3)CC2)cc1)S(=O)(=O)c1ccc(Cl)cc1	-1	0	15*	-24	3	0	64*
C[C@@H]1CN([C@H](C)CO)C(=O)CCCn2nncc2CO[C@@H]1CN(C)S(=O)(=O)c1ccc(-n2cccn2)cc1	·	·	-1	·	·	·	·
CCOCCn1c(SCC(=O)OCc2ccccc2)nc2c1c(=O)[nH]c(=O)n2C	0	2	17*	-3	3	0	1
Cn1c2c(c3ccccc31)CCN(CCCCN1CCN(c3ccccc3)CC1)C2=O	0	1	21*	-5	-1	0	40*
COc1ccc(C(C(=O)NC2CCCC2)n2c(-c3cccs3)nc3ccccc32)cc1 (stereo not drawn)	·	·	-1	·	·	·	·
CC1CC(C)CN(C(=O)c2ccc(C(=O)c3ccccc3)cc2)C1 (stereo not drawn)	0	-3	-4	2	-1	·	·
Cc1ccccc1NC(=S)/C(=C(\[O-])c1ccc(C)c([N+](=O)[O-])c1)[n+]1ccccc1	-2	-2	-4	-3	9	·	·
CCCS(=O)(=O)NC(=O)C1(C)CCN(C(=O)c2cccs2)C1 (stereo not drawn)	·	·	3	·	·	·	·
Cc1c(Cl)sn(-c2ccc(Cl)cc2)c1=O	36*	19*	17*	-54	-208	3.3*	0
O=C(c1cnccn1)N(Cc1cccs1)C1(C(=O)NC2CCCCC2)CCCCC1	4	-1	0	-10	-21	·	·
Cc1cc(C)n2nc(C(=O)OCC(=O)Nc3ccc(C)c(S(=O)(=O)N(C)C)c3)nc2n1	-3	-2	-3	10	13	·	·
COCCn1c(=O)[nH]c2cc(C(=O)N3CCN(c4cccc(C)c4C)CC3)ccc2c1=O	0	-6	15*	17	2	0	1
CCOC(=O)C1CCN(C(=O)CSCc2nc(-c3ccc(OCC)cc3)oc2C)CC1	-2	4	16*	-13	11	0	0
O=C(CCNS(=O)(=O)c1ccccc1C(F)(F)F)NCCCSc1ccccc1	0	-1	-6	-14	1	·	·
C=CCOC(=O)c1ccccc1C(=O)OCC1CO1 (stereo not drawn)	-3	2	23*	-8	16	0	4
CCOc1cc(CN2CCN(c3ncccn3)CC2)ccc1OC	-1	-4	22*	18	7	-1	50*
CCOC(=O)c1ccccc1NC(=O)c1ccc2c(SCC(=O)O)c3c(nc2c1)CCCC3	-1	1	15*	-4	5	-1	-1
ClCCn1c(CCl)nc2ccc(Cl)cc21	·	·	6	·	·	·	·
Cn1c(=O)c2c(nc(Oc3ccccc3Cl)n2C)n(C)c1=O	-1	0	3	0	5	·	·
O=C(CN1C(=O)C(=O)c2ccccc21)OCN1C(=O)c2ccccc2C1=O	-6	-2	0	5	30	·	·

High-throughput results as filed in PubChem.
